The record followed here is PubChem BioAssay.

Active and inactive are the calls of the source.

Experiment [1] in a line: anti-His antibody binders, primary screen, artefact control for SMM control protein annotation, biochemical, small-molecule microarray, 635 nm fluorescence (AID 1128).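 Further: score merges feature fluorescence with signal-to-noise for each printed compound spot.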 The conditions noted are these: anti-His Alexa647 antibody binding, higher = more signal.
Experiment [2] deals with Human papillomavirus type 1a E7 protein (residues 1-88). In words: HPV1a E7 small-molecule binders, primary screen, biochemical, small-molecule microarray, residues 1-88, 635 nm (AID 1129). The conditions noted are these: small-molecule microarray binding, fluorescence 635 nm; higher = more signal.
For experiment [3], the target named is Focal adhesion kinase 1 (Homo sapiens) (UniProt Q05397). The experiment in a line: small-molecule microarray binders of FAK, primary screen, biochemical, 635/667 nm fluorescence, BSA, DTT (AID 1130).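 Further: composite of spot emission at 667 nm and signal to noise over triplicate slides.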 The conditions noted are these: PTK2 binding, 635 nm fluorescence, higher = more signal.
Focal adhesion kinase 1 (Homo sapiens), sequence (Q05397 whole entry, looked up): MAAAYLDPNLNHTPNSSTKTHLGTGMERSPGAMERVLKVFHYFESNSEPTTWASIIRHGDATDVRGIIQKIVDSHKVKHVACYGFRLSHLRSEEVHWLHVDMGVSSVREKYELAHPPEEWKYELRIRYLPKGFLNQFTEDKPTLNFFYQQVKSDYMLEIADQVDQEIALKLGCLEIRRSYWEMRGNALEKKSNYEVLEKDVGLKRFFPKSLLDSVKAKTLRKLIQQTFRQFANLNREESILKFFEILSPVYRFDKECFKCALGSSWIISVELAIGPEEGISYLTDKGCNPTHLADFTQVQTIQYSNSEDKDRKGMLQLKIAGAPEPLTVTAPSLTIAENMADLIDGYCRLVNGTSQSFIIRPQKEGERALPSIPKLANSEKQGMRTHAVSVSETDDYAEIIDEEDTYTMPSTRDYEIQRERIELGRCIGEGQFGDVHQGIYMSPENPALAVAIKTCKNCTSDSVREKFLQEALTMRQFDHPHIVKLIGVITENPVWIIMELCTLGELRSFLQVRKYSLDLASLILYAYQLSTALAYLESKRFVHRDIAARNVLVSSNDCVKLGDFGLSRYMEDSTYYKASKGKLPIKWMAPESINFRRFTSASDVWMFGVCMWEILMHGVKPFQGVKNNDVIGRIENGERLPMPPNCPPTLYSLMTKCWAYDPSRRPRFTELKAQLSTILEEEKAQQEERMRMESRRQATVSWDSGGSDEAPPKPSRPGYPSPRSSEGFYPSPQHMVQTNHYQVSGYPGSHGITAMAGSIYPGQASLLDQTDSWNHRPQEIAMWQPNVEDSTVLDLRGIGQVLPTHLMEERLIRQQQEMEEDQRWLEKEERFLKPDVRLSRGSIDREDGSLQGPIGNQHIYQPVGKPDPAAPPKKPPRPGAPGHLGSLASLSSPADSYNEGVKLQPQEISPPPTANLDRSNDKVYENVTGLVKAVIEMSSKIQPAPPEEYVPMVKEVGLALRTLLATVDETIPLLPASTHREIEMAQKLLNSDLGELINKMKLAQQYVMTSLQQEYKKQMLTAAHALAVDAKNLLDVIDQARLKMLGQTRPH
Experiment [4] concerns Fibrinogen (Alexa647-labelled). In words: fibrinogen binders on compound microarrays, profiling panel, artefact control for SMM control-protein annotation, biochemical, small-molecule microarray, 635/667 nm fluorescence (AID 1131).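 Further: z-score merges 667 nm fluorescence with per-spot signal-to-noise over triplicate slides.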 The conditions noted are these: fibrinogen-A647 binding fluorescence, higher = more signal.
For experiment [5], the target named is Follistatin (Homo sapiens) (UniProt P19883). The experiment in a line: follistatin binders on small-molecule microarrays, primary screen, biochemical, small-molecule microarray, 635/667 nm fluorescence (AID 1132). Conditions: FST binding, 635 nm fluorescence, higher = more signal.
Follistatin (Homo sapiens), sequence (P19883 whole entry, looked up): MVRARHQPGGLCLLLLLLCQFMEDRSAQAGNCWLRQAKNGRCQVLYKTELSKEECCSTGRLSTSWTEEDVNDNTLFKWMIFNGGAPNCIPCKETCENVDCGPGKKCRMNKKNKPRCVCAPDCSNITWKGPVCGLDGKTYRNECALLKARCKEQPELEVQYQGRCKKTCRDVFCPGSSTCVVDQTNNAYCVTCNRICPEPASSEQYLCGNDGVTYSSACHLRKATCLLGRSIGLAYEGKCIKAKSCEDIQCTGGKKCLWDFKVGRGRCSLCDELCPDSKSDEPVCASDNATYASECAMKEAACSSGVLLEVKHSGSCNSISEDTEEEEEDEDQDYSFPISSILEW
The target of experiment [6] is Fibroblast growth factor 2 (Homo sapiens) (UniProt P09038). In words: FGF2 binders on small-molecule microarrays, primary screen, biochemical, small-molecule microarray, 635/667 nm fluorescence (AID 1133). The conditions noted are these: small-molecule microarray binding, FGF2, fluorescence 635/667; higher = more signal.
Fibroblast growth factor 2 (Homo sapiens), sequence (P09038 whole entry, looked up): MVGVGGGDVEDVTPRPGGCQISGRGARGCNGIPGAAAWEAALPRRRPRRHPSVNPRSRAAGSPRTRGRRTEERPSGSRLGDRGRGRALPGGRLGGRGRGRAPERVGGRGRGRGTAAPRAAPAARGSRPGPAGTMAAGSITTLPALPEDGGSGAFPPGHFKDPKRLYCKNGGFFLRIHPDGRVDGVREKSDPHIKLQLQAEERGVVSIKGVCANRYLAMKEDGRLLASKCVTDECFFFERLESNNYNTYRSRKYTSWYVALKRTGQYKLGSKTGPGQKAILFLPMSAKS
Experiment [7] can be described thus: mitochondrial membrane potential change in A549 cells, profiling panel, cell-based, JC-1 fluorescence, basal, 24 h, 100 nL (AID 1138).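 Further: A549 lung adenocarcinoma cells under basal conditions with no added stimulus; test concentration not given here.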 Conditions: higher = more signal.
For experiment [8], the system named is Lefty1. In words: Lefty1 binders on small-molecule microarrays, primary screen, biochemical, small-molecule microarray, 635/667 nm fluorescence (AID 1139). The conditions noted are these: small-molecule microarray binding, fluorescence 635/667; higher = more signal.
In experiment [9] the test system is wheat germ agglutinin (Triticum aestivum), Alexa647-labelled. In words: wheat germ agglutinin binders on compound microarrays, profiling panel, artefact control for SMM control-protein annotation, biochemical, small-molecule microarray, 635/667 nm fluorescence (AID 1140).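 Further: score merges 667 nm feature emission with signal to noise over triplicate slides.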 The conditions noted are these: WGA-A647 binding, 635 nm fluorescence, higher = more signal.

Experiment [10] deals with Luciferin 4-monooxygenase (Photinus pyralis) (UniProt P08659). The experiment in a line: firefly luciferase enzyme inhibitors, primary screen, biochemical, luminescence, purified enzyme, 2006 set (AID 1141).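 Further: cell-free assay with purified firefly luciferase at 100 ng per well in PBS; test concentration not given here.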 The conditions noted are these: SteadyGlo luminescence, 30 min, higher = more signal, called active from +8 up or from −8 down.
Luciferin 4-monooxygenase (Photinus pyralis), sequence (P08659 whole entry, looked up): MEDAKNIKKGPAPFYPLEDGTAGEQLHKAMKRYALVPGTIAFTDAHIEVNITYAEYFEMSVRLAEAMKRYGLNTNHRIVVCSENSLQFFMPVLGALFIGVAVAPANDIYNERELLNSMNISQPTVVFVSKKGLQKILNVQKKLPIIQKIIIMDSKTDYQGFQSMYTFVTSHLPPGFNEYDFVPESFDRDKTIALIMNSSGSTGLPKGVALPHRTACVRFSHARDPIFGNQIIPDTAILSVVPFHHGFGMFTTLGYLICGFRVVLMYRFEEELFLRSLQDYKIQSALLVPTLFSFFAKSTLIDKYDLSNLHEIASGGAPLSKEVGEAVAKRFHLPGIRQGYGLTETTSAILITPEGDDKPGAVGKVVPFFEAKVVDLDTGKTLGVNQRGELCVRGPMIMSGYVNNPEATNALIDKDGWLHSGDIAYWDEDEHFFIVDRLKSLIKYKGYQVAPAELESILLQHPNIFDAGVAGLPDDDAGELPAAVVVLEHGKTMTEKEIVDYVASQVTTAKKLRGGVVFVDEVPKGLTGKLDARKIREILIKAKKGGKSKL

As to `CC(C)(C)OC(=O)CC[C@]1(C(=O)O)N=C(c2ccc(OCCCO)cc2)O[C@H]1c1ccccc1`, the composite z-score in [1] was 0.548; in experiment [2], 0.611; in [3] it was 0.0043; in experiment [4], 0.284; in experiment [5], 0.329; in experiment [6] it was -0.236. In addition, the composite z-score in [8] came out at 0.0766; in experiment [9] it was 0.247. The z-score was -0.132 in [7] and 0.476 (inactive) in experiment [10].
As for `C=CCOC(=O)[C@H]1[C@@H]2C(=O)O[C@@H](c3ccccc3)[C@@H](c3ccccc3)N2[C@@H](c2ccc(OCCOC(=O)[C@H]3C[C@H]4C(=O)N[C@@H](Cc5ccccc5)C(=O)N4[C@H]3c3cccc(OCCO)c3)cc2)[C@]12C(=O)Nc1ccc(I)cc12`, the composite z-score was 2.34 in experiment [1]; 1.16 in [2]; 0.41 in experiment [3]; 0.948 in experiment [4]; 1.2 in [5]; 1.71 in [6]. Further, the results for the composite z-score in [8] and in experiment [9] were 1.35 and 0.324, respectively. Further, the z-score in experiment [7] was -1.41; in [10], -0.65 (inactive).
On to `CC1CC/C=C\[C@H]2OC34C=CCN(CCN5CCOCC5)C(=O)[C@H]3N(CCO)C(=O)[C@@H]4C2C(=O)O1` (stereo not given in full), for which the composite z-score in [1] was 2.67; in experiment [2] it was -0.959; in [3], -0.583; in experiment [4], 0.187; in experiment [5], -0.361; in [6], -0.0989. The composite z-score in [8] was -0.887; in experiment [9], -0.176. Further, the z-score was -0.213 in [7] and 0.749 (inactive) in [10].
For the molecule `CN(C)CCCCNC(=O)[C@H]1C[C@H]2C(=O)N3CCC[C@H]3C(=O)N2[C@H]1c1ccc(O)cc1`, the composite z-score is -0.268 in experiment [1]; -1.6 in [2]; -0.401 in experiment [3]; -1.05 in experiment [4]; 0.443 in experiment [5]; -1.01 in experiment [6]. The composite z-score in [8] was -0.428; in experiment [9], -0.534. In addition, the results for the z-score in experiment [7] and in experiment [10] were -0.983 and 0.501 (inactive), respectively.
Take `COc1ccc([Si](C)(C)[C@H]2[C@H](CCn3cc(CCO)nn3)O[C@@]3(C(=O)N(Cc4ccc(N5C(=O)c6cccc7cccc5c67)cc4)c4ccccc43)[C@@H]2C)cc1`: the composite z-score came to 1.12 in experiment [1]; 1.2 in [2]; 0.379 in [3]; 0.431 in experiment [4]; 1.23 in experiment [5]; 0.949 in experiment [6]. Further, the composite z-score in [8] was 1.31; in [9], 0.578. For the same molecule, the z-score is -0.932 in experiment [7] and 0.303 (inactive) in experiment [10].
`CCCC=C(CCC)[C@@H](NP(=O)(c1ccccc1)c1ccccc1)c1ccc(C(F)(F)F)cc1`: the composite z-score in [1] was 0.74; in [2], 0.811; in experiment [3] it was 0.666; in experiment [4] it was 0.47; in experiment [5], -0.683; in experiment [6] it was -0.265. The composite z-score amounted to 0.57 in experiment [8] and 0.255 in [9]. Besides, the values for the z-score in [7] and in [10] were 0.365 and 2.55 (inactive), respectively.
Regarding `COc1ccc(C(O)C2C=CC3C(=O)N(C)C(=O)C3N2N2CCCCC2)cc1` (stereo not given), the composite z-score is 2.56 in [1]; 1.23 in [2]; 0.656 in experiment [3]; 0.96 in [4]; 0.299 in experiment [5]; -0.19 in experiment [6]. Besides, the composite z-score in [8] was -0.523; in experiment [9], 1.29. Moreover, the z-score in experiment [7] was 0.406; in experiment [10], -1.08 (inactive).
For the molecule `CCOC(=CC(=O)OC)CC(O)c1cccc(Cl)c1` (stereo not given), the composite z-score in experiment [1] is 1.83; in [2], 1.15; in experiment [3], 0.702; in [4], -0.76; in [5] it was -0.23; in experiment [6] it was -0.745. Also, the composite z-score was -0.417 in [8] and 1.22 in [9]. For the same molecule, the z-score in [7] was 1.32; in experiment [10] it was -0.135 (inactive).
As to `C=CCC(OC(C)=O)[C@@H]1[C@@H](N(Cc2cc3ccccc3o2)C(=O)c2ccc(C)cc2)c2cc(OCCCO)ccc2N1C(=O)Cc1ccc2ccccc2c1` (stereo not given in full), the composite z-score in experiment [1] was -0.631; in experiment [2], -0.627; in experiment [3], 0.105; in [4], -0.638; in experiment [5] it was 0.119; in experiment [6], -0.421. Besides, the composite z-score in [8] was -0.281; in experiment [9], -0.152. The results for the z-score in experiment [7] and in experiment [10] were 1.91 and -1.72 (inactive), respectively.
`CCOC(=O)[C@H]1C/C=C/C[C@H](C(=O)OCC)C(=O)O[C@H]2[C@@H](OC)O[C@H](CO)[C@@H](OC(=O)Nc3ccc(OC)cc3)[C@@H]2OC1=O`: the composite z-score in [1] turned out to be 1.96; in experiment [2], 1.16; in experiment [3] it was 0.768; in [4], 0.369; in experiment [5], 1.16; in experiment [6], 0.741. In addition, the composite z-score in experiment [8] was 0.636; in experiment [9], 0.648. Also, the z-score in [7] was 2.61; in [10], -2.06 (inactive).
Turning to `Cc1ccc(S[C@]2(C(=O)NCCN3CCOCC3)CC(=O)N(Cc3ccccc3C(F)(F)F)[C@@H]2c2ccc(CO)cc2I)cc1`, the composite z-score in [1] is 0.771; in [2], -0.0269; in experiment [3], 0.167; in experiment [4], -1.16; in experiment [5], -0.562; in experiment [6] it was -0.907. Moreover, the values for the composite z-score in experiment [8] and in experiment [9] were -0.87 and -0.194, respectively. For the same molecule, the z-score in experiment [7] was -0.695; in experiment [10] it was 0.622 (inactive).
On to `COc1ccc([Si](C)(C)[C@@H]2[C@@H](CCO)O[C@]3(C(=O)N(Cc4cccc(N5C(=O)c6ccccc6Oc6ccccc65)c4)c4ccccc43)[C@H]2C)cc1`, for which the composite z-score in experiment [1] was 0.106; in experiment [2], 0.502; in experiment [3], 0.121; in experiment [4], -0.0703; in experiment [5], -0.672; in experiment [6], -0.559. For the same molecule, the composite z-score in experiment [8] was determined as 0.135; in experiment [9] it was 0.413. In addition, the z-score in [7] was -0.368; in experiment [10], -1.26 (inactive).
In the case of `CCCN1C(=O)[C@]2(Cc3ccccc3)N=C(c3ccc(OCCCO)cc3)O[C@@H]2c2ccccc21`, the composite z-score in [1] was 1.9; in [2], 1.22; in experiment [3] it was 0.0605; in [4] it was 0.962; in [5], 1.46; in experiment [6], 1.63. Moreover, the composite z-score in [8] was determined as 0.951; in experiment [9], 0.751. Also, the z-score in experiment [7] was 1.44; in experiment [10], -4.12 (inactive).
With `NC(=O)NCC#Cc1ccc2c(c1)[C@]1(C(=O)N2)[C@H](C(=O)O)[C@H]2C(=O)O[C@H](c3ccccc3)[C@H](c3ccccc3)N2[C@@H]1c1ccccc1OCCO`, the composite z-score was 1.18 in experiment [1]; 0.866 in experiment [2]; 0.129 in [3]; 0.809 in experiment [4]; 1.03 in experiment [5]; 0.836 in [6]. Also, the values for the composite z-score in experiment [8] and in experiment [9] were 1.2 and 1.16, respectively. Moreover, the results for the z-score in experiment [7] and in experiment [10] were 0.246 and -4.72 (inactive), respectively.
On to `COC(=O)C[C@H]1O[C@]2(C(=O)N(C)c3ccccc32)[C@@H](C)[C@@H]1[Si](C)(C)c1ccc(C)cc1`, for which the composite z-score in [1] was found to be 0.522; in experiment [2] it was 1.12; in experiment [3] it was 0.342; in experiment [4] it was 0.343; in experiment [5], 0.498; in experiment [6], 0.148. For the same molecule, the composite z-score in experiment [8] was 0.818; in experiment [9], 0.255. The z-score was 0.557 in experiment [7] and -0.507 (inactive) in experiment [10].
`CC(C)(C)OC(=O)CC[C@]1(C(=O)N2CCOCC2)N=C(c2ccc(OCCCO)cc2)O[C@H]1c1ccccc1`: the composite z-score in experiment [1] was 1.9; in [2], 0.645; in experiment [3], 0.407; in experiment [4], 0.886; in experiment [5], 0.825; in experiment [6], 0.858. The figures for the composite z-score in experiment [8] and in [9] were 0.398 and 0.298, respectively. Moreover, the z-score in [7] was 2.23; in experiment [10], -1.99 (inactive).
